{"source": "the supplement of paper PMC11219838", "note": "A number with no mark means an inactive call.", "data": [{"tested_on": "Caenorhabditis elegans dauer (daf-2(e1370))", "assay": "proportion of mobile C. elegans dauer larvae relative to DMSO control (fraction of DMSO control); higher = more viable, less nematicidal, active = 0.63 or less; extreme values may be limits of the assay", "conditions": "60 µM; 5 days; temperature: 20 °C", "method_in_brief": "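Synchronized C. elegans daf-2(e1370) larvae were held at 25 °C for 48 h on MYOB plates with E. coli OP50 to form dauers, and about 20 dauers were added per 96-well well in liquid NGM. Compound was pinned to 60 µM final (0.6% v/v DMSO), and sealed plates were shaken at 200 rpm for 5 days at 20 °C. The proportion of mobile worms was scored under a dissection microscope relative to DMSO controls and averaged over two biological replicates.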", "values": [{"smiles": "Cc1cc(NC(=O)CSc2nnc(-c3ccccc3Cl)o2)no1", "proportion of mobile C. elegans dauer larvae": 1}, {"smiles": "CC(C)Oc1cccc(-c2nc(-c3ccccn3)no2)c1", "proportion of mobile C. elegans dauer larvae": 0.667}, {"smiles": "COc1ccc(-c2noc(-c3ccccc3C)n2)cc1", "proportion of mobile C. elegans dauer larvae": "0.533 (active)"}, {"smiles": "Cc1ccccc1OCc1nc(-c2ccc(Br)cc2)no1", "proportion of mobile C. elegans dauer larvae": 1}, {"smiles": "Cc1cc(OC(C)c2nc(-c3ccccn3)no2)ccc1Cl", "note": "(stereo not given)", "proportion of mobile C. elegans dauer larvae": 1}, {"smiles": "COc1ccc(-c2noc(COc3ccc(C(C)(C)C)cc3Br)n2)cc1", "proportion of mobile C. elegans dauer larvae": 1}, {"smiles": "Cc1ccc(-c2nnc(SCC(=O)NCc3ccccc3)o2)cc1", "proportion of mobile C. elegans dauer larvae": 1}, {"smiles": "Brc1ccc(-c2noc(-c3ccc4c(c3)OCO4)n2)cc1", "proportion of mobile C. elegans dauer larvae": 1}]}, {"tested_on": "Ditylenchus dipsaci", "assay": "proportion of mobile D. dipsaci (mixed stage) relative to DMSO control (fraction of DMSO control); higher = more viable, less nematicidal, active = 0.86 or less; extreme values may be limits of the assay", "conditions": "60 µM; 5 days; temperature: 20 °C", "method_in_brief": "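D. dipsaci were grown on pea plants in Gamborg B-5 agar and extracted through a filter funnel into water, and about 20 worms were added per 96-well well in distilled water. Compound was pinned to 60 µM final (0.6% v/v DMSO), and sealed plates were shaken at 200 rpm for 5 days at 20 °C. After 2 µL 1 M NaOH was added, mobile worms were scored microscopically. Mobility was expressed relative to DMSO controls and averaged over two biological replicates.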", "values": [{"smiles": "COc1cccc(NC(=O)CSc2nnc(-c3ccc(Br)cc3)o2)c1", "proportion of mobile D. dipsaci": 1}, {"smiles": "Cc1ccc(NC(=O)CSc2nnc(-c3ccccc3)o2)c(C)c1", "proportion of mobile D. dipsaci": 1}, {"smiles": "COc1ccc(NC(=O)CSc2nnc(-c3ccc(Br)cc3)o2)cc1", "proportion of mobile D. dipsaci": 1}, {"smiles": "c1ccc(-c2noc(CSc3nc4ccccc4[nH]3)n2)cc1", "proportion of mobile D. dipsaci": 1}, {"smiles": "Cc1ccc(-c2nc(-c3ccc(Br)cc3)no2)cc1", "proportion of mobile D. dipsaci": 1}, {"smiles": "Cc1ccccc1OCc1nc(-c2cccs2)no1", "proportion of mobile D. dipsaci": 1}, {"smiles": "CCc1ccc(C(=O)Nc2ccccc2-c2nc(-c3ccncc3)no2)cc1", "proportion of mobile D. dipsaci": 1}, {"smiles": "O=C(c1ccccc1-c1nc(-c2ccc(F)cc2)no1)N1CCCC1", "proportion of mobile D. dipsaci": 1}, {"smiles": "Cc1ccc(-c2nc(-c3cccc(C)c3)no2)cc1", "proportion of mobile D. dipsaci": 1}, {"smiles": "O=C(CSc1nnc(-c2ccncc2)o1)Nc1ccccc1Cl", "proportion of mobile D. dipsaci": 1}, {"smiles": "c1ccc(-c2noc(-c3cccs3)n2)cc1", "note": "[tioxazafen]", "proportion of mobile D. dipsaci": 1}, {"smiles": "Cc1ccc(-c2nnc(SCc3ccccc3C#N)o2)cc1", "proportion of mobile D. dipsaci": 1}, {"smiles": "Cc1ccc(SCc2nc(-c3ccccc3)no2)cc1", "proportion of mobile D. dipsaci": 1}, {"smiles": "CCOc1ccccc1-c1nnc(SCc2ccccc2)o1", "proportion of mobile D. dipsaci": 1}, {"smiles": "COc1cccc(-c2noc(-c3ccc(C)cc3Cl)n2)c1", "proportion of mobile D. dipsaci": 1}, {"smiles": "Cc1ccc(-c2nnc(SCC(=O)Nc3nccs3)o2)cc1", "proportion of mobile D. dipsaci": 1}, {"smiles": "Cc1ccc(OCc2nc(-c3ccccc3)no2)c(Br)c1", "proportion of mobile D. dipsaci": 1}, {"smiles": "O=C(CSc1nnc(-c2ccco2)o1)Nc1cc(Cl)ccc1Cl", "proportion of mobile D. dipsaci": 1}, {"smiles": "Cc1cccc(-c2noc(COc3ccc(Cl)cc3)n2)c1", "proportion of mobile D. dipsaci": 1}, {"smiles": "COc1ccc(-c2nnc(SCC(=O)Nc3ccc(C(C)C)cc3)o2)cc1", "proportion of mobile D. dipsaci": 1}, {"smiles": "CCc1ccc(NC(=O)CSc2nnc(-c3ccc(Cl)cc3Cl)o2)cc1", "proportion of mobile D. dipsaci": 1}, {"smiles": "O=C(CSc1nnc(-c2cccc3ccccc23)o1)c1ccc(F)cc1", "proportion of mobile D. dipsaci": 1}, {"smiles": "COc1ccc(C)cc1NC(=O)CSc1nnc(-c2ccc(Br)cc2)o1", "proportion of mobile D. dipsaci": 1}, {"smiles": "Cn1c(SCc2nc(-c3ccccc3)no2)nnc1-c1ccco1", "proportion of mobile D. dipsaci": 1}, {"smiles": "CC(=O)Nc1ccc(NC(=O)c2ccccc2-c2nc(-c3ccccc3Cl)no2)cc1", "proportion of mobile D. dipsaci": 1}, {"smiles": "Brc1ccc(-c2nc(-c3ccncc3)no2)cc1", "proportion of mobile D. dipsaci": 1}, {"smiles": "O=C(CSc1nnc(-c2cccc3ccccc23)o1)Nc1cccc(F)c1", "proportion of mobile D. dipsaci": 1}, {"smiles": "Nc1nc(CSc2nnc(-c3ccccc3)o2)cs1", "proportion of mobile D. dipsaci": 1}, {"smiles": "COc1ccc(C(=O)CSc2nnc(-c3cccc(Br)c3)o2)cc1", "proportion of mobile D. dipsaci": 1}, {"smiles": "Cc1cc(NC(=O)CSc2nnc(-c3ccccc3Cl)o2)no1", "proportion of mobile D. dipsaci": 1}, {"smiles": "CC(C)Oc1cccc(-c2nc(-c3ccccn3)no2)c1", "proportion of mobile D. dipsaci": 1}, {"smiles": "COc1ccc(-c2noc(-c3ccccc3C)n2)cc1", "proportion of mobile D. dipsaci": 1}, {"smiles": "Cc1ccccc1OCc1nc(-c2ccc(Br)cc2)no1", "proportion of mobile D. dipsaci": 1}, {"smiles": "Cc1cc(OC(C)c2nc(-c3ccccn3)no2)ccc1Cl", "note": "(stereo not given)", "proportion of mobile D. dipsaci": 1}, {"smiles": "COc1ccc(-c2noc(COc3ccc(C(C)(C)C)cc3Br)n2)cc1", "proportion of mobile D. dipsaci": 1}, {"smiles": "Cc1ccc(-c2nnc(SCC(=O)NCc3ccccc3)o2)cc1", "proportion of mobile D. dipsaci": 1}, {"smiles": "Brc1ccc(-c2noc(-c3ccc4c(c3)OCO4)n2)cc1", "proportion of mobile D. dipsaci": 1}]}]}
